Here are results for 21 compounds from the supplement of paper PMC6853941.

Structures can show the parent of a compound that is named as a salt. Values without a mark were called inactive.

For one test, the system named is MCF10A. The experiment in a line: perturbation Mahalanobis distance of morphological profile vs DMSO controls (Mahalanobis distance (SD units)); higher = stronger morphological change, active = 7 or more. The note with it: screen batch: Batch1_Mahalanobis_Distance; 72 h. As to the method: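 MCF10A cells were seeded onto drugs dispensed acoustically into 384-well plates, using one dose per drug chosen from its human peak plasma concentration, and incubated for 72 h at 37 °C. Cells were stained for DNA, tubulin and mitochondria and imaged; 78 CellProfiler features were extracted, plate-normalised and compared with DMSO wells.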
With `C[N+](C)(C)CCOC(N)=O` [Carbachol] (37 µM), the “perturbation Mahalanobis distance” value was 2.88.
Still for that read-out and setting: the result for `CC[N+](C)(C)Cc1ccccc1Br` [Bretylium Tosylate] (84.1 µM) reads 2.48.
Turning to `Nc1ccn([C@@H]2O[C@H](CO)[C@@H](O)[C@@H]2O)c(=O)n1` [Cytarabine] (10.3 µM), the “perturbation Mahalanobis distance” value was 12.2 (active).
On the same count and under the same terms, the result for `C1CNCCN1` [Piperazine Hexahydrate] (5.8 µM) reads 2.12; that for `Cc1[nH]c(=O)c(C#N)cc1-c1ccncc1` [Milrinone] (5.9 µM), 2.49.
For `NS(=O)(=O)c1cc(Cl)c(Cl)c(S(N)(=O)=O)c1` [Dichlorphenamide] (214.8 µM), the “perturbation Mahalanobis distance” value was 2.6.
For the compound `CC[C@]1(O)C[C@H]2CN(CCc3c([nH]c4ccccc34)[C@@](C(=O)OC)(c3cc4c(cc3OC)N(C)[C@H]3[C@@](O)(C(=O)OC)[C@H](OC(C)=O)[C@]5(CC)C=CCN6CC[C@]43[C@@H]65)C2)C1` [Vinblastine] (0.12 µM), the “perturbation Mahalanobis distance” value was 11.4 (active).
On the same count and under the same terms, the result for `NC(=O)OCC(COC(N)=O)c1ccccc1` [Felbamate] (205.7 µM) reads 2.24; that for `c1ccc([C@H]2CN3CCSC3=N2)cc1` [Levamisole] (11.7 µM), 2.32; that for `Cc1nnc(C(C)C)n1C1C[C@H]2CC[C@@H](C1)N2CC[C@H](NC(=O)C1CCC(F)(F)CC1)c1ccccc1` (stereo not given in full) [Maraviroc] (11.35 µM), 2.84.
The same measure, in the same setting: to `CC/C(=C(\c1ccc(O)cc1)c1ccc(OCCNC)cc1)c1ccccc1` [Endoxifen] (6.75 µM) belongs 2.6.
Regarding `CCN(CC)CCCC(C)Nc1ccnc2cc(Cl)ccc12` (stereo not given) [Chloroquine] (4.7 µM), the “perturbation Mahalanobis distance” value was 2.4.
With `C[C@]12C=CC(=O)N[C@@H]1CC[C@@H]1[C@@H]2CC[C@]2(C)[C@@H](C(=O)Nc3cc(C(F)(F)F)ccc3C(F)(F)F)CC[C@@H]12` [Dutasteride] (12 µM), the “perturbation Mahalanobis distance” value is 2.35.
`COc1cc(N)c(Cl)cc1C(=O)NC1CCN(CCCOc2ccc(F)cc2)CC1OC` (stereo not given) [Cisapride] (0.85 µM): the “perturbation Mahalanobis distance” value is 3.31.
Same read-out and setting: the result for `CC(c1cc2ccccc2s1)N(O)C(N)=O` (stereo not given) [Zileuton] (105.4 µM) reads 3.71; that for `C[C@@H](O[C@@H]1OCCN(Cc2nc(=O)[nH][nH]2)[C@@H]1c1ccc(F)cc1)c1cc(C(F)(F)F)cc(C(F)(F)F)c1` [Aprepitant] (20.7 µM), 5.02.
Still for that read-out and setting: to `CC(C)N=C(N)/N=C(\N)Nc1ccc(Cl)cc1` [Proguanil] (3 µM) belongs 2.24.
Same read-out and setting: to `CC(=O)O[C@]1(C(C)=O)CC[C@H]2[C@@H]3CCC4=CC(=O)CCC4=C3[C@@H](c3ccc(N(C)C)cc3)C[C@@]21C` [Ulipristal Acetate] (3.9 µM) belongs 9.29 (active); to `O=c1n(CCCN2CCN(c3cccc(Cl)c3)CC2)nc2ccccn12` [Trazodone] (21.5 µM), 2.62; to `O=C(C1CCCCC1)N1CC(=O)N2CCc3ccccc3C2C1` (stereo not given) [Praziquantel] (3.2 µM), 3.15.

The test is the same for the next values; noted with them: screen batch: Batch2_Mahalanobis_Distance; 72 h.
Consider `C[N+](C)(C)CCOC(N)=O` [Carbachol] (37 µM), for which the “perturbation Mahalanobis distance” value is 2.82.
With `CC[N+](C)(C)Cc1ccccc1Br` [Bretylium Tosylate] (84.1 µM), the “perturbation Mahalanobis distance” value is 2.83.
Regarding `Nc1ccn([C@@H]2O[C@H](CO)[C@@H](O)[C@@H]2O)c(=O)n1` [Cytarabine] (10.3 µM), the “perturbation Mahalanobis distance” value is 17.9 (active).
As for `C1CNCCN1` [Piperazine Hexahydrate] (5.8 µM), the “perturbation Mahalanobis distance” value was 2.76.
Same read-out and setting: the result for `Cc1[nH]c(=O)c(C#N)cc1-c1ccncc1` [Milrinone] (5.9 µM) reads 3.46.
For `NS(=O)(=O)c1cc(Cl)c(Cl)c(S(N)(=O)=O)c1` [Dichlorphenamide] (214.8 µM), the “perturbation Mahalanobis distance” value is 4.41.
`NC(=O)OCC(COC(N)=O)c1ccccc1` [Felbamate] (205.7 µM): the “perturbation Mahalanobis distance” value is 2.91.
As for `c1ccc([C@H]2CN3CCSC3=N2)cc1` [Levamisole] (11.7 µM), the “perturbation Mahalanobis distance” value was 2.52.
Still for that read-out and setting: the result for `Cc1nnc(C(C)C)n1C1C[C@H]2CC[C@@H](C1)N2CC[C@H](NC(=O)C1CCC(F)(F)CC1)c1ccccc1` (stereo not given in full) [Maraviroc] (11.35 µM) reads 2.67.
On the same count and under the same terms, to `CC/C(=C(\c1ccc(O)cc1)c1ccc(OCCNC)cc1)c1ccccc1` [Endoxifen] (6.75 µM) belongs 7.34 (active); to `CCN(CC)CCCC(C)Nc1ccnc2cc(Cl)ccc12` (stereo not given) [Chloroquine] (4.7 µM), 2.82; to `C[C@]12C=CC(=O)N[C@@H]1CC[C@@H]1[C@@H]2CC[C@]2(C)[C@@H](C(=O)Nc3cc(C(F)(F)F)ccc3C(F)(F)F)CC[C@@H]12` [Dutasteride] (12 µM), 2.96.
Same read-out and setting: the result for `COc1cc(N)c(Cl)cc1C(=O)NC1CCN(CCCOc2ccc(F)cc2)CC1OC` (stereo not given) [Cisapride] (0.85 µM) reads 2.99; that for `NC(=O)NO` [Hydroxyurea] (650 µM), 15.4 (active); that for `CC(c1cc2ccccc2s1)N(O)C(N)=O` (stereo not given) [Zileuton] (105.4 µM), 5.1.
In the case of `C[C@@H](O[C@@H]1OCCN(Cc2nc(=O)[nH][nH]2)[C@@H]1c1ccc(F)cc1)c1cc(C(F)(F)F)cc(C(F)(F)F)c1` [Aprepitant] (20.7 µM), the “perturbation Mahalanobis distance” value is 3.18.
Same read-out and setting: to `CC(C)N=C(N)/N=C(\N)Nc1ccc(Cl)cc1` [Proguanil] (3 µM) belongs 3.24; to `CC(=O)O[C@]1(C(C)=O)CC[C@H]2[C@@H]3CCC4=CC(=O)CCC4=C3[C@@H](c3ccc(N(C)C)cc3)C[C@@]21C` [Ulipristal Acetate] (3.9 µM), 10.4 (active); to `O=c1n(CCCN2CCN(c3cccc(Cl)c3)CC2)nc2ccccn12` [Trazodone] (21.5 µM), 3.12.
Still for that read-out and setting: to `O=C(C1CCCCC1)N1CC(=O)N2CCc3ccccc3C2C1` (stereo not given) [Praziquantel] (3.2 µM) belongs 3.64.
